In PubChem BioAssay (NCATS):
Values joined by “and” are separate entries in the source; they are usually repeats but may differ in a detail not shown here. Equal values may be shown once. Inconclusive results are not listed. Where a call stands in place of a potency, no number is given. More than one record can exist for a structure, and the calls need not agree. Active and inactive are the calls of the source. Unless noted, calls follow the shape of the dose curve; as a rule, active = well fitted curve in the direction sought with a large enough effect; inconclusive = small, poorly fitted or top-dose-only effect, or another doubt; inactive = no such curve, though single readings can be large; an effect the other way counts as inactive or inconclusive.

Experiments:
[1] = target: Cytochrome P450 2C9 (Homo sapiens) (UniProt P11712); test: Cytochrome P450 family 2 subfamily C member 9 (CYP2C9) small molecule antagonists: luciferase biochemical (cell-free) qHTS assay (AID 1645842; active = well fitted curve in the direction sought with a large enough effect in the repeat runs; an effect the other way counts as inactive or inconclusive; also: nearly all actives have a fitted effect of over 55% in size; also: potency is read from the fitted curve at half-maximal effect)
Procedure, shortened: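 P450-Glo CYP2C9 system: proluciferin substrate with enzyme in mix containing 0.4% BSA, 10 min at room temperature, then NADPH regeneration solution added and incubated 1 h at 37C. Detection reagent stopped reaction; luminescence read after 20 min as RLU.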

[2] = target: Papain (Carica papaya) (UniProt P00784); test: Primary qHTS assay for inhibitors of the protease papain (AID 1645873);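 also: papain turnover of Z-FR-AMC read as the AMC fluorescence gain over 10 min; series mostly up to about 50 µM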
[3] = Primary qHTS for inhibitors of nuclear receptor binding SET domain protein 2 (NSD2) in an isogenic RCH-ACV NSD2 p.E1099K mutant (9B) (AID 1645876); also: nearly all actives have a fitted effect of over 70% in size; also: potency is read from the fitted curve at half-maximal effect
[4] = Primary qHTS for inhibitors of nuclear receptor binding SET domain protein 2 (NSD2) in an RCH-ACV wild type WT cells (2C) (AID 1645877); also: nearly all actives have a fitted effect of over 70% in size; also: potency is read from the fitted curve at half-maximal effect
[5] = target: Rap guanine nucleotide exchange factor 3 (Homo sapiens) (UniProt O95398); test: Confirmatory qHTS for agonist of cAMP-regulated guanine nucleotide exchange factor 3 (EPAC1) (AID 1645881); also: nearly all actives have a fitted effect of over 75% in size; also: potency is read from the fitted curve at half-maximal effect
[6] = target: Rap guanine nucleotide exchange factor 4 (Homo sapiens) (UniProt Q8WZA2); test: Confirmatory qHTS for antagonist of cAMP-regulated guanine nucleotide exchange factor 4 (EPAC2) (AID 1645885); also: nearly all actives have a fitted effect of over 25% in size; also: potency is read from the fitted curve at half-maximal effect
[7] = target: Rap guanine nucleotide exchange factor 4 (Homo sapiens) (UniProt Q8WZA2); test: Confirmatory qHTS for agonist of cAMP-regulated guanine nucleotide exchange factor 4 (EPAC2) (AID 1645884);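 also: nucleotide exchange releases bodipy-GDP from Rap1 and this lowers its fluorescence; nearly all actives have a fitted effect of over 65% in size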; also: potency is read from the fitted curve at half-maximal effect
[8] = target: Rap guanine nucleotide exchange factor 3 (Homo sapiens) (UniProt O95398); test: Confirmatory qHTS for antagonist of cAMP-regulated guanine nucleotide exchange factor 3 (EPAC1) (AID 1645880); also: nearly all actives have a fitted effect of over 55% in size
Procedure, shortened: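 Released BODIPY-GDP fluoresces less than Rap1-bound BODIPY-GDP; the signal is followed at 480/540 nm at 5-min intervals over 30 min, after 5 min at room temperature. Reactions contain 100 nM EPAC1, 250 nM RAP1B-BODIPY-GDP and 50 uM GDP; results are normalized to ATA and DMSO.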

[9] = target: Rap guanine nucleotide exchange factor 3 (Homo sapiens) (UniProt O95398); test: Counterscreen qHTS for antagonist of cAMP-regulated guanine nucleotide exchange factor 3 (EPAC1) (AID 1645888)
Excerpt: Assay Provider (PI): Xiaodong Cheng Ph.D. The University of Texas Medical Branch, […], TX MLPCN Grant: NS066510 In multi-cellular eukaryotic organisms, the effects of cAMP are transduced by two ubiquitously-expressed intracellular cAMP receptors, the classic protein kinase A/cAMP-dependent protein kinase (PKA/cAPK) and the more recently discovered exchange protein directly activated by cAMP/cAMP-regulated guanine nucleotide exchange factor (EPAC/cAMP-GEF). Both PKA and EPAC are ubiquitously expressed in all tissues, and an increase in intracellular cAMP levels will lead to the activation of both PKA and EPAC. Therefore, careful dissections of the individual role and relative contribution of EPAC and PKA within the overall cAMP signaling in various model systems are critical for further elucidating the mechanism of cAMP signaling. To date no EPAC-specific antagonists and agonist, as well as isoform-specific agonists have been reported, and developing EPAC-specific pharmacological probes to determine the physiological functions that EPAC play in the overall cAMP-mediated signaling remains a major challenge within the research field. Furthermore, identified regulators of EPAC may lead to new mechanism-based therapeutic strategies specifically targeting the EPAC / cAMP-signaling components as EPAC has been implicated to play important roles in major human pathological conditions such as diabetes, heart disease, and cancer. This qHTS will be used to screen the Molecular Libraries Small Molecule Repository (MLSMR) as a concentration-titration series using the NCGC unique quantitative screening (qHTS) platform to find activators for EPAC1. In addition, this assay will also be used as a counterscreen for the EPAC2 qHTS. This fluorescent based assay is developed and validated for EPAC1 that measures exchange using EPAC effector Rap1 complex with BODIPY-GDP, a GDP analog with a tethered fluorophores. Activators are identified by monitoring the change in fluorescence signal as the exchanged free BODIPY-GDP has a reduced fluorescence compared to Rap1-bound BODIPY-GDP. Increase in signal (activation) is the desired outcome for the EPAC1 agonist while no activity in this assay is desired for the EPAC2 agonist counterscreen. Reference: [1] de Rooij, J., Zwartkruis, F. J., Verheijen, M. H., Cool, R. H., Nijman, S. M., Wittinghofer, A., and Bos, J.L. (1998) Nature 396, 474-477. […]
EPAC1 Counterscreen PROTOCOL TABLE SEQUENCE No. (e.g., 1, 2, 3, etc.); […] […] Fluorescence. (Read 1), Ex/Em = 480 nm / 540 nm. […] Fluorescence. (Read 2), Ex/Em = 480 nm/ 540 nm. […] Fluorescence. (Read 3), Ex/Em = 480 nm / 540 nm. […] Fluorescence. (Read 4), Ex/Em = 480 nm / 540 nm. […]

Sequence of Papain (Carica papaya) (P00784 whole entry, looked up, the tested form may be a part): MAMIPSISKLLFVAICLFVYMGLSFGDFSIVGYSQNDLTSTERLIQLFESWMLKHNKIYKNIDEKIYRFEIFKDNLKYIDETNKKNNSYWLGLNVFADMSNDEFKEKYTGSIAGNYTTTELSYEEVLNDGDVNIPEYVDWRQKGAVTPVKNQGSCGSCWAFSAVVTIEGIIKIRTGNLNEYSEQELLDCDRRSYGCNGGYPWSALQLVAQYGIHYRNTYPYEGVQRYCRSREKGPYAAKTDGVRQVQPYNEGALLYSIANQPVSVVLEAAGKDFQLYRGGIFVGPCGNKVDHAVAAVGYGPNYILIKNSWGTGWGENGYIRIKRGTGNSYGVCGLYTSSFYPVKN
Sequence of Rap guanine nucleotide exchange factor 3 (Homo sapiens) (O95398 whole entry, looked up): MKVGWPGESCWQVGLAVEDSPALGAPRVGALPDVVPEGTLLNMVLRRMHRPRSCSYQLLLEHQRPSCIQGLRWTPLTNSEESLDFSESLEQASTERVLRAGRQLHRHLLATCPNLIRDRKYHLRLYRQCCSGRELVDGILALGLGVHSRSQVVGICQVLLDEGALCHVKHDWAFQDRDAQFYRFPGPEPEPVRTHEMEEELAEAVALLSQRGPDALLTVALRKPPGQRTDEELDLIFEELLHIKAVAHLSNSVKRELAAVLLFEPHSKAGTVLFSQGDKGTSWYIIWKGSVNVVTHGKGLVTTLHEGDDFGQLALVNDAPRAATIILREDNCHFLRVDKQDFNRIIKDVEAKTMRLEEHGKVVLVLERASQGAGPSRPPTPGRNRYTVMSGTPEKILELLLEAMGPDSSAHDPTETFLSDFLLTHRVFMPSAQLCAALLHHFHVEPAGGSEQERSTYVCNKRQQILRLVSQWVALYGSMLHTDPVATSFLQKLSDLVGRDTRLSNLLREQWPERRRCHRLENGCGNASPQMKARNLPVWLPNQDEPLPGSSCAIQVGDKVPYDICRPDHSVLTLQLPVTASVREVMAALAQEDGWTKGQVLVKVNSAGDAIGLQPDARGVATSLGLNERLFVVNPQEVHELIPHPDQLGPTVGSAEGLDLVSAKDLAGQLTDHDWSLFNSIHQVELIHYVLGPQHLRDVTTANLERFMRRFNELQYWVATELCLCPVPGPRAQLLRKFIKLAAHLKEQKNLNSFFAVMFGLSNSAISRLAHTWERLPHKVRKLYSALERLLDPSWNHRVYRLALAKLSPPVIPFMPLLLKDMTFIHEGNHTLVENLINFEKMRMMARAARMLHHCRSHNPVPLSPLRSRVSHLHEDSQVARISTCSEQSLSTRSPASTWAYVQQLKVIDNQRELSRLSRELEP
Sequence of Rap guanine nucleotide exchange factor 4 (Homo sapiens) (Q8WZA2 whole entry, looked up): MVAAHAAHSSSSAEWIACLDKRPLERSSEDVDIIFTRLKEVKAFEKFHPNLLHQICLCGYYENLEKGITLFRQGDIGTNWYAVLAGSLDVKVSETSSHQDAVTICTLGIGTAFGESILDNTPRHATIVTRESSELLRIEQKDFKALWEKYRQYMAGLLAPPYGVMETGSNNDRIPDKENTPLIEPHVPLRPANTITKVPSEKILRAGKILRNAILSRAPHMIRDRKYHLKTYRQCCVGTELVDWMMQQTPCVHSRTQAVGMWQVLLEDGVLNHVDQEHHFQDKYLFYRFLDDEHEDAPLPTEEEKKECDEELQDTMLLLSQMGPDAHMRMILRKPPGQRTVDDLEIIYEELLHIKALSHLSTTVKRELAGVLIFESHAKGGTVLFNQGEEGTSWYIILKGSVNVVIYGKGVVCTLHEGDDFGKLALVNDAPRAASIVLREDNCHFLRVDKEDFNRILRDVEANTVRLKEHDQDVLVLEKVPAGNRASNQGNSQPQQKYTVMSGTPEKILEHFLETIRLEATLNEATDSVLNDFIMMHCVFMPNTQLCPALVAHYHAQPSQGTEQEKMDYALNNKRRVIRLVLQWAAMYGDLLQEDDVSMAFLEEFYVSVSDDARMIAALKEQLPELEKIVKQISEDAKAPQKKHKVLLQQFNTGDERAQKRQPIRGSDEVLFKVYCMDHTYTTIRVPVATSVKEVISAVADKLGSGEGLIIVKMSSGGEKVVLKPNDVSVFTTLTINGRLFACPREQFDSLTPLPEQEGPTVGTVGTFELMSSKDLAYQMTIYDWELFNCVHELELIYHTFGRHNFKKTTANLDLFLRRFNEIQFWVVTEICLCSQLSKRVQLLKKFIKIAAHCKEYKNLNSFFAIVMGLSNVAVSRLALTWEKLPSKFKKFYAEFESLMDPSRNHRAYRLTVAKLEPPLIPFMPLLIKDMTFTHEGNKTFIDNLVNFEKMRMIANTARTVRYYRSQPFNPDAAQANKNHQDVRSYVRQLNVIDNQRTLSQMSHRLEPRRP
Sequence of Cytochrome P450 2C9 (Homo sapiens) (P11712 whole entry, looked up): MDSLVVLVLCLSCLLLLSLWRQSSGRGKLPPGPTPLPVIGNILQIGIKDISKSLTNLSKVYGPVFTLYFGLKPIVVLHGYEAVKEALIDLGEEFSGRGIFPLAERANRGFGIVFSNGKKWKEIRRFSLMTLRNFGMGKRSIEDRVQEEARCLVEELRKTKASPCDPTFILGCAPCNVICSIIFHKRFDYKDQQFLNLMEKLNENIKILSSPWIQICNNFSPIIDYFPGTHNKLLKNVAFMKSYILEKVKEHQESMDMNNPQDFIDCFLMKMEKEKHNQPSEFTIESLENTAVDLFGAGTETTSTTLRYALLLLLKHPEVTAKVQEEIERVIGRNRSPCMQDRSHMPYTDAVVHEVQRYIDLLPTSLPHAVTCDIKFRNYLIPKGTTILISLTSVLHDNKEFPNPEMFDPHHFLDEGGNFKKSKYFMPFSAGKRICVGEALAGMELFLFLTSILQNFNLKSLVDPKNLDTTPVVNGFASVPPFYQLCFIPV

For `Clc1ccc2c(c1)C(N1CCNCC1)=Nc1ccccc1O2`, the Potency [1] was “inactive”, the Potency [2] was “inactive” and the Potency [3] was “inactive”. The Potency [4] was “inactive”.
For `COc1ccc(C2CNC(=O)C2)cc1OC1CCCC1` (stereo not given), the Potency [1] was “inactive”, the Potency [2] was “inactive” and the Potency [3] was “inactive”. For the same molecule, the Potency [4] was “inactive”.
For `Nc1nc2c(ncn2COC(CO)CO)c(=O)[nH]1`, the Potency [1] was “inactive”, the Potency [2] was “inactive” and the Potency [3] was “inactive”. The Potency [4] was “inactive”.
In the case of `O=C1N(c2ccccc2)c2ccccc2C1(Cc1ccncc1)Cc1ccncc1`, the Potency [1] is reported as 2.19 µM (active), the Potency [2] is reported as “inactive” and the Potency [3] is reported as “inactive”. For the same molecule, the Potency [4] was “inactive”.
In the case of `C[C@@H]1CC(=O)NN=C1c1ccc(NN=C(C#N)C#N)cc1`, the Potency [1] is reported as 977 nM (active) and 692 nM (active), the Potency [3] is reported as 9.44 µM (active) and 18.6 µM (active) and the Potency [4] is reported as 11.9 µM (active) and 23.7 µM (active).
In the case of `COc1cc2nc(N3CCN(C(=O)c4ccco4)CC3)nc(N)c2cc1OC`, the Potency [1] is reported as “inactive”, the Potency [3] is reported as 13 µM (active) and the Potency [4] is reported as 13 µM (active).
In the case of `Nc1nnc(-c2cccc(Cl)c2Cl)c(N)n1`, the Potency [1] is reported as “inactive”, the Potency [2] is reported as “inactive” and the Potency [3] is reported as “inactive”. The Potency [4] was “inactive”.
In the case of `CC(COc1ccccc1)N(CCCl)Cc1ccccc1` (stereo not given), the Potency [1] is reported as 12.1 µM (active), the Potency [3] is reported as “inactive” and the Potency [4] is reported as “inactive”.
In the case of `CN1CCN(CCCN2c3ccccc3Sc3ccc(Cl)cc32)CC1`, the Potency [1] is reported as “inactive”, the Potency [2] is reported as “inactive” and the Potency [5] is reported as “inactive”. For the same molecule, the Potency [6] was 35 µM (active).
With `CC(C)C(=O)Nc1ccc([N+](=O)[O-])c(C(F)(F)F)c1` the Potency [2] was “inactive”.
In the case of `Cn1c(=O)c2[nH]cnc2n(C)c1=O`, the Potency [2] is reported as “inactive”, the Potency [3] is reported as “inactive” and the Potency [4] is reported as “inactive”.
In the case of `OCCN1CCN(CCCN2c3ccccc3Sc3ccc(C(F)(F)F)cc32)CC1`, the Potency [2] is reported as “inactive”, the Potency [3] is reported as 18.8 µM (active) and the Potency [4] is reported as 18.8 µM (active). The Potency [5] was “inactive”, the Potency [7] was “inactive” and the Potency [6] was 44.1 µM (active).
With `COc1ccccc1N1CCN(CC(O)COc2cccc3ccccc23)CC1` (stereo not given) the Potency [2] was “inactive”.
With `NC12CC3CC(CC(C3)C1)C2` the Potency [2] was “inactive”, the Potency [3] was “inactive” and the Potency [4] was “inactive”.
For `CCCCc1oc2ccccc2c1C(=O)c1cc(I)c(OCCN(CC)CC)c(I)c1`, the Potency [2] was “inactive”.
With `CN1CCN(C2=Nc3cc(Cl)ccc3Nc3ccccc32)CC1` the Potency [2] was “inactive”.
With `CCCNCC(O)COc1ccccc1C(=O)CCc1ccccc1` (stereo not given) the Potency [2] was “inactive”, the Potency [3] was 18.6 µM (active) and the Potency [4] was 15 µM (active) and 16.6 µM (active).
With `OCCN(CCO)c1nc(N2CCCCC2)c2nc(N(CCO)CCO)nc(N3CCCCC3)c2n1` the Potency [2] was “inactive”, the Potency [3] was 6.68 µM (active) and inactive and the Potency [4] was 6.68 µM (active) and inactive. The outcome [8] was “inactive”, the Potency [5] was 79.3 µM (active) and 70.6 µM (active) and 63 µM (active) and the Potency [7] was 79.3 µM (active) and 70.6 µM (active) and 112 µM (active). For the same molecule, the Potency [6] was “inactive” and the outcome [9] was “inactive”.
